Where “and” joins values, the source holds several entries; their conditions need not be identical. Identical values can stand only once. Records with an inconclusive call do not appear. More than one record can exist for a structure, and the calls need not agree. Calls of active or inactive are those of the source. Unless noted, calls come from the whole dose curve; as a rule, active = well fitted curve in the direction sought with a large enough effect in the repeat runs; inconclusive = weak or mixed curves; inactive = no such curve, though single readings can be large; an effect the other way counts as inactive or inconclusive.
How the values were obtained:
[1] = qHTS assay to identify small molecule antagonists of the estrogen related receptor (ERR) signaling pathway from Tox21 library - cell viability counter screen (AID 1224834); note: nearly all actives have a fitted effect of over 30% in size; note: potency is the fitted concentration of half-maximal effect
Method in brief: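 ERR reporter cells, 2,000 per well, rested 6 h, then exposed to compound in DMSO for 17.5 hours at 37 C. Viability read as fluorescence after 30 min with CellTiter-Fluor.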

[2] = biological target: Luciferin 4-monooxygenase (Photinus pyralis) (UniProt P08659); experiment: qHTS assay to identify small molecule inhibitors of firefly luciferase (AID 1224835); note: nearly all actives have a fitted effect of over 25% in size; note: potency is the fitted concentration of half-maximal effect
Sequence of Luciferin 4-monooxygenase (Photinus pyralis) (P08659 whole entry, looked up): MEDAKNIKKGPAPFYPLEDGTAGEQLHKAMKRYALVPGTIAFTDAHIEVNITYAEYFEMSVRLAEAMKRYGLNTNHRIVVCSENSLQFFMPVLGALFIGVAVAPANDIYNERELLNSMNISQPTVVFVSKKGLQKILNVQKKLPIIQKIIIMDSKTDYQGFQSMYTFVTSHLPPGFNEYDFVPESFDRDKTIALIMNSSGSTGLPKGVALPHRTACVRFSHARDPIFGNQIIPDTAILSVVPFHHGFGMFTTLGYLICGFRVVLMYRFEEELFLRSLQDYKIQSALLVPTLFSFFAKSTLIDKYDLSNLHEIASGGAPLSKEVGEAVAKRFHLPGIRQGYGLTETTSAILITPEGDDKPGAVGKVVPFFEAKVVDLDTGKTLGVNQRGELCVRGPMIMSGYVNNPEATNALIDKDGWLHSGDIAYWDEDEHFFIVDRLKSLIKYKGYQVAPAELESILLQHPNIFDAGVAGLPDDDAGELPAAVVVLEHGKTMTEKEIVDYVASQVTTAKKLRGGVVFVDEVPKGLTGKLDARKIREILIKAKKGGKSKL
Method in brief: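 Quantitative HTS format; KM concentrations of both substrates. Purified P. pyralis FLuc activity quantified from luminescence images.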

[3] = qHTS assay to identify small molecule agonists of the constitutive androstane receptor (CAR) signaling pathway - cell viability counter screen (AID 1224836); note: nearly all actives have a fitted effect of over 45% in size; note: potency is the fitted concentration of half-maximal effect
Method in brief: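 HepG2 cells stably carrying hCAR and a CYP2B6-2.2kb reporter; 15-concentration compounds plus PK11195 (final 0.75 uM), 23 hr at 37 C/5% CO2. Viability read by CellTiter-Fluor fluorescence.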

[4] = qHTS assay to identify small molecule antagonists of the constitutive androstane receptor (CAR) signaling pathway - cell viability counter screen (AID 1224837); note: nearly all actives have a fitted effect of over 45% in size; note: potency is the fitted concentration of half-maximal effect
Method in brief: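 HepG2 cells stably carrying hCAR and CYP2B6-2.2kb reporter, stimulated with 50 nM CITCO and compounds at 15 concentrations for 23 h at 37 C. Viability measured by CellTiter-Fluor fluorescence.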

[5] = biological target: Nuclear receptor subfamily 1 group I member 3 (Homo sapiens) (UniProt Q14994); experiment: qHTS assay to identify small molecule antagonists of the constitutive androstane receptor (CAR) signaling pathway (AID 1224838); note: nearly all actives have a fitted effect of over 40% in size
Sequence of Nuclear receptor subfamily 1 group I member 3 (Homo sapiens) (Q14994 whole entry, looked up): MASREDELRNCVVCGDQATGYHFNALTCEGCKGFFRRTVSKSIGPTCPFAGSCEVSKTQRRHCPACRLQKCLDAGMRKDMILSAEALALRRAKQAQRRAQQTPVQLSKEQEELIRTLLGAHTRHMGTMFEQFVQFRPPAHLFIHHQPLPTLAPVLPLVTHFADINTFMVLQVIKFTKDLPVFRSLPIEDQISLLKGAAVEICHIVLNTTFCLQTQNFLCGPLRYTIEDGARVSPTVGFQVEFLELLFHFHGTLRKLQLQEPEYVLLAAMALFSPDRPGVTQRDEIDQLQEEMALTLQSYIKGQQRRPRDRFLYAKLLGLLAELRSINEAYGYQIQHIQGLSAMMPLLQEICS
Method in brief: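 HepG2 cells stably carrying hCAR and a CYP2B6-2.2kb luciferase reporter, seeded 4 hrs before compound (15 concentrations). Stimulated with 50 nM CITCO for 24 hr at 37 C. ONE-Glo luminescence read after 30 min at room temperature.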

[6] = biological target: Nuclear receptor subfamily 1 group I member 3 (Homo sapiens) (UniProt Q14994); experiment: qHTS assay to identify small molecule agonists of the constitutive androstane receptor (CAR) signaling pathway (AID 1224839); note: series mostly up to about 92 µM; nearly all actives have a fitted effect of over 15% in size
Method in brief: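 HepG2 cells stably co-transfected with hCAR and a CYP2B6-2.2kb luciferase reporter; compounds at 15 concentrations with 0.75 uM PK11195 present. After 24 hr at 37 C, luciferase read by ONE-Glo luminescence.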

[7] = qHTS assay to identify small molecule antagonists of the estrogen related receptor signaling pathway with the pleiotropic PPARgamma coactivator (PGC) from Tox21 10K library - cell viability counter screen (AID 1224840; active = well fitted cell-killing curve with a large enough effect in the repeat runs, not every such curve was filed as active; note: nearly all actives have a fitted effect of over 40% in size; note: potency is the fitted concentration of half-maximal effect)
Method in brief: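 PGC/ERR cells (2,000/well) plated 6 h, then compound-treated for 17.5 h at 37 C. Viability measured by CellTiter-Fluor fluorescence after 30 min at 37 C, multiplexed with the pathway assay.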

[8] = biological target: Thyrotropin receptor (Homo sapiens) (UniProt P16473); experiment: qHTS assay to identify small molecule agonists of the thyroid stimulating hormone receptor (TSHR) signaling pathway (AID 1224843; calls by dose curve; note: nearly all actives have a fitted effect of over 45% in size)
Sequence of Thyrotropin receptor (Homo sapiens) (P16473 whole entry, looked up): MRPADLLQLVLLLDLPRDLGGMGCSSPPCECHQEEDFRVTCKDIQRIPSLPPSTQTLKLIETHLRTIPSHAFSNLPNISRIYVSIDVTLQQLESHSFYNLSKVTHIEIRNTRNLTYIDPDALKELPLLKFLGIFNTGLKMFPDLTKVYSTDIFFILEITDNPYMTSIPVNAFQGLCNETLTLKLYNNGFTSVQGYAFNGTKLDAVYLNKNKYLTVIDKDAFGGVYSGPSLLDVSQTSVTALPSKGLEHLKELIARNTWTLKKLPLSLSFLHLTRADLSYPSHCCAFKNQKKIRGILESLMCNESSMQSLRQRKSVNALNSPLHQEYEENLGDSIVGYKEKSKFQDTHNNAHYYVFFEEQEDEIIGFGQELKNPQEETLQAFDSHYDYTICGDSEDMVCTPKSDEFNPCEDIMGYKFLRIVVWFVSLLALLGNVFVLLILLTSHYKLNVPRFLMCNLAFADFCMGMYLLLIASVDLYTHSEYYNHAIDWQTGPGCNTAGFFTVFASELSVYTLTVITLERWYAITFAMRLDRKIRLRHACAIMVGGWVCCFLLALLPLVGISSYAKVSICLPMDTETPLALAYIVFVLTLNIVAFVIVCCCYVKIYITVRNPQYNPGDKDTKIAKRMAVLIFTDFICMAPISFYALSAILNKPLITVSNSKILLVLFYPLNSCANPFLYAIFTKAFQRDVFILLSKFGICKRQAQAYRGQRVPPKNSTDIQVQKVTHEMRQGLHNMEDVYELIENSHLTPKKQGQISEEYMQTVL
Method in brief: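 Cell line HEK293 with TSHR; density 800/well. Exposure 30 min RT. Readout HTRF cAMP (cAMP-d2/anti-cAMP-cryptate), 1 h RT before reading.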

[9] = qHTS assay to identify small molecule agonists of the hypoxia (HIF-1) signaling pathway - cell viability counter screen (AID 1224844; calls by dose curve; note: nearly all actives have a fitted effect of over 50% in size)
Method in brief: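 HRE-bla ME-180 cells, 2,000/well in 0.5% dialyzed FBS medium, treated 17 h at 37C with compounds. Viability read in the same wells as the bla reporter, by CellTiter-Glo luminescence after 30 min at room temperature.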

[10] = qHTS assay to identify small molecule agonists of H2AX (AID 1224845; active = well fitted activation curve with a large enough effect in the signal ratio in the repeat runs, not every such curve was filed as active; the % refers to the signal ratio)
Method in brief: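 Wild-type CHO-K1 cells plated overnight, then exposed 3 hr at 37C to compounds at 15 concentrations (0.76% DMSO). Lysed, then HTRF anti-pH2AX(S139)-cryptate/anti-H2AX-d2 detection after 24 hr at room temperature; emissions 665 and 620 nm.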

[11] = qHTS assay to identify small molecule agonists of the hypoxia (HIF-1) signaling pathway (AID 1224846; active = well fitted activation curve with a large enough effect in the signal ratio in the repeat runs, not every such curve was filed as active; the % refers to the signal ratio)
Method in brief: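 HRE-bla ME-180 beta-lactamase reporter cells in medium with 0.5% dialyzed FBS, pre-incubated 5 h then exposed to compounds 17 h at 37C, 5% CO2; reporter induction read with CCF4-AM FRET substrate.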

[12] = qHTS assay to identify small molecule agonists of H2AX - cell viability counter screen (AID 1224847; calls by dose curve; note: top concentration of the series differs between compounds; nearly all actives have a fitted effect of over 30% in size)
Method in brief: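 CHO-K1 cells plated overnight at 37C, then exposed 3 h at 37C to compounds at 15 concentrations (0.76% DMSO final). Viability by CellTiter-Glo luminescence after 30 min at room temperature.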

[13] = qHTS RealTime-Glo MT Cell Viability Assay in HepG2 cells - 24 hour (AID 1224867); note: nearly all actives have a fitted effect of over 50% in size
Method in brief: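 Cells + NanoLuc/prosubstrate dispensed (600 cells/well) → 5 h at 37 C/5% CO2 → compounds in DMSO transferred → 40 h incubation at 37 C, luminescence read at 0, 8, 16, 24, 32, 40 h.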

[14] = qHTS RealTime-Glo MT Cell Viability Assay in HEK293 cells - 32 hour (AID 1224868); note: top concentration of the series differs between compounds; nearly all actives have a fitted effect of over 50% in size
Method in brief: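 Tox21 10K qHTS, HEK293, 600 cells/well, RealTime-Glo reagent co-dispensed with cells; 5 h preincubation, compound by pintool, 37 C, luminescence at 0–40 h.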

[15] = A CellTox Green Cytotoxicity Assay to monitor cytotoxicity in HEK293 cells - 0 hour (AID 1224869); note: nearly all actives have a fitted effect of over 50% in size
Method in brief: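 HEK293 cells, 600/well, were preincubated 5 hours and then exposed to compounds at 37 C for up to 40 hours. A cell-impermeant cyanine dye staining dead-cell DNA was read by fluorescence at 0, 8, 16, 24, 32 and 40 h time points.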

[16] = qHTS RealTime-Glo MT Cell Viability Assay in HepG2 cells - 40 hour (AID 1224870); note: nearly all actives have a fitted effect of over 50% in size
Method in brief: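 HepG2 cells mixed with RealTime-Glo MT reagents (NanoLuc plus cell-permeant prosubstrate) were seeded at 600 cells/well, incubated 5 h at 37 C/5% CO2, then pinned with compounds in DMSO; nonlytic luminescence tracked viability during 40 h treatment.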

[17] = qHTS assay to identify small molecule antagonists of the estrogen related receptor signaling pathway with the pleiotropic PPARgamma coactivator (PGC) from Tox21 10K library (AID 1224841; call rule not given here; note: potency is the fitted concentration of half-maximal effect)
Method in brief: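 PGC/ERR cell line, 2,000 cells/well, pre-incubated 6 hours at 37 C, then exposed to compounds for 18 hours at 37 C; luciferase read with One-Glo luminescence after 30 min at room temperature.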

[18] = qHTS assay to identify small molecule agonists of the estrogen related receptor signaling pathway with the pleiotropic PPARgamma coactivator (PGC) from Tox21 10K library (AID 1224842); note: nearly all actives have a fitted effect of over 15% in size
Method in brief: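 PGC/ERR reporter cells (NTP line) were seeded 2,000 per well, rested 6 h at 37 C/5% CO2, then pin-dosed with compounds in DMSO for 18 h at 37 C; luciferase read by One-Glo luminescence after 30 min at room temperature.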

[19] = qHTS assay to identify small molecule antagonists of the estrogen related receptor (ERR) signaling pathway from Tox21 library (AID 1224848); note: nearly all actives have a fitted effect of over 50% in size
Method in brief: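 Screening used an ERR reporter line supplied by NTP, exposed for 18 h at 37 C to library compounds delivered in DMSO. Signal was luciferase luminescence developed with ONE-Glo at room temperature for 30 min.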

Measured: Potency

CCNC(=S)NCC
inactive: [1] | [2] | [3] | [4] | [5] | [6] | [7] | [8] | [9] | [10] | [11] | [12] | [13] | [14] | [15] | [16]

CCCCCC(=O)O
54.5 µM (active) and inactive: [17]
inactive: [1] | [2] | [3] | [4] | [7] | [18] | [8] | [9] | [10] | [11] | [12] | [19] | [13] | [14] | [15] | [16]

Cc1ccc([N+](=O)[O-])cc1S(=O)(=O)O
inactive: [1] | [2] | [3] | [4] | [7] | [17] | [18] | [8] | [9] | [10] | [11] | [12] | [19] | [13] | [14] | [15] | [16]

COCCOC(=O)c1ccccc1C(=O)OCCOC
inactive: [1] | [2] | [3] | [4] | [5] | [6] | [7] | [8] | [9] | [10] | [11] | [12] | [13] | [14] | [15] | [16]

CC(C)OC(=O)COc1ccc(Cl)cc1Cl
active: [2] 35 µM
inactive: [1] | [3] | [4] | [5] | [6] | [7] | [9] | [10] | [11] | [12] | [13] | [14] | [15] | [16]

O=c1[nH]cnc2[nH]ncc12
inactive: [1] | [2] | [3] | [4] | [5] | [6] | [7] | [9] | [10] | [12] | [13] | [14] | [15] | [16]

OC1C(O)C(O)C(O)C(O)C1O (centres undefined)
inactive: [1] | [2] | [3] | [4] | [7] | [8] | [9] | [10] | [11] | [12] | [13] | [14] | [15] | [16]

CC(=O)OCc1ccccc1
inactive: [1] | [2] | [3] | [4] | [7] | [8] | [9] | [10] | [11] | [12] | [13] | [14] | [15] | [16]

CCCCCCC=O
inactive: [1] | [2] | [3] | [4] | [7] | [8] | [9] | [10] | [11] | [12] | [13] | [14] | [15] | [16]

C=CCc1ccc(OC)c(OC)c1
inactive: [1] | [2] | [3] | [4] | [7] | [8] | [9] | [10] | [11] | [12] | [13] | [14] | [15] | [16]

O=S(=O)(O)c1ccc(N=Nc2c(O)ccc3cc(S(=O)(=O)O)ccc23)cc1
27.4 µM (active) and inactive: [17]
inactive: [5] | [6] | [18] | [9] | [11] | [12] | [19] | [14] | [15]
active: [1] 30.8 µM and 54.5 µM | [3] 54.7 µM and 30.6 µM | [4] 54.7 µM and 27.3 µM | [7] 48.6 µM

CC(=O)Oc1ccc(C)cc1
inactive: [1] | [2] | [3] | [4] | [7] | [9] | [10] | [11] | [12] | [13] | [14] | [15] | [16]

COc1ccc(CCC(C)=O)cc1
inactive: [1] | [2] | [3] | [4] | [7] | [8] | [9] | [10] | [11] | [12] | [13] | [14] | [15] | [16]

Brc1ccc(Br)c(Br)c1
inactive: [1] | [2] | [3] | [4] | [7] | [8] | [9] | [10] | [11] | [12] | [13] | [14] | [15] | [16]

C=CC[N+](C)(C)CC=C
inactive: [1] | [2] | [3] | [4] | [7] | [8] | [9] | [10] | [11] | [12] | [13] | [14] | [15] | [16]

Nc1ccc(Cl)c(N)c1
inactive: [2] | [3] | [4] | [7] | [8] | [9] | [10] | [11] | [12] | [13] | [14] | [15] | [16]

CCOC(=O)c1ccc(N)cc1
inactive: [3] | [4] | [5] | [6] | [7] | [8] | [9] | [10] | [12] | [13] | [14] | [15] | [16]

CC(O)CC(C)(C)O (centres undefined)
inactive: [1] | [2] | [3] | [4] | [7] | [9] | [10] | [11] | [12] | [13] | [14] | [15] | [16]

— PubChem BioAssay (Tox21)
